Screening results deposited in PubChem by National Center for Advancing Translational Sciences (NCATS).
TDP1 cell noCPT: qHTS for Inhibitors of human tyrosyl-DNA phosphodiesterase 1 (TDP1): qHTS in cells in absence of CPT; 420,000 compounds, 15% hits; Potency, µM (series often up to 46.2 µM), for inactives: at the top dose activity change, negative = growth inhibition, actives largely listed as inhibitors; DT40 Tdp1-/- hTDP1 cells, no CPT, ATP luminescence, 48 h; AID 686978, 2013; also: potency is read from the fitted curve at half-maximal effect; nearly all actives have a fitted effect of over 55% in size
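No-CPT arm: Tdp1-/-;hTDP1 DT40 cells (400/well) plus compounds, incubated ≥48 hr at 37 °C. Readout CellTiter-Glo luminescence.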
ELG1 DNA repair: ELG1-dependent DNA repair inhibition; HEK293T ELG1-luciferase reporter, luminescence, 16 h; DNA damage induced by 5-fluorouridine; Potency, µM (highest dose often 46.1 µM), inactives show top-dose activity change, negative = inhibition, most hits filed as inhibitors; 330,000 compounds, 2.3% hits; also: potency is read from the fitted curve at half-maximal effect; nearly all actives have a fitted effect of over 55% in size
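Luminescence from the luciferase reporter, measured 30 min after ONE-Glo reagent at room temperature, was the read-out. Beforehand, 2,000 cells per well were exposed for 16 hr at 37 °C to 5-fluorouridine together with compound or vehicle.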
HT1080 IDH1KD tx: toxicity to HT-1080 IDH1 knockdown cells (counter line); AID 686971; HT-1080 IDH1 knockdown viability, ATP luminescence, 48 h; 360,000 compounds, 2% hits; Potency, µM (series often up to 46.1 µM), without a hit: top-dose activity, negative = toxicity, actives largely listed as cytotoxic;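 also: potency is read from the fitted curve at half-maximal effect; 0% = DMSO wells and -100% = cell-free medium wells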
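CellTiter-Glo luminescence after 48 h compound exposure at 37 degrees C of IDH1-knockdown HT-1080 cells in 5% FBS RPMI. %Activity scaled between DMSO wells and cell-free media wells, with curves fitted and assigned curve classes.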
HT1080NT lethal: kills 2HG-producing HT-1080-NT fibrosarcoma cells. Potency, µM (series often up to 46.1 µM), without a hit: at the highest dose activity, negative = less viability, hits mostly cytotoxic. HT-1080-NT fibrosarcoma viability, CellTiter-Glo ATP luminescence, 48 h. AID 686970. 360,000 compounds, 1.6% hits;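 also: NT is the 2HG producing partner of a matched IDH1 knockdown line; potency is read from the fitted curve at half-maximal effect; 0% = DMSO-treated cells and -100% = media-only wells without cells; nearly all actives have a fitted effect of over 55% in size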
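Viability of the 2HG-overproducing fibrosarcoma line after 48 hours of compound exposure at 37 degrees C was determined by luminescence with CellTiter-Glo, and concentration-effect curves were then fitted and categorized.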
IL1B secr inh: inflammasome signaling inhibition, IL-1 beta readout; THP-1 LPS/ATP IL-1B secretion, AlphaLISA, 16 h; stronger effect = lower value; activity change, % at 57.5 µM; 360,000 compounds, 4.7% hits; AID 743279; in the data active = activity change below about -50%; inconclusive = mostly about -30% to -49%
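Secreted IL-1B measured by AlphaLISA bead assay after 16 h compound exposure of THP-1 cells; compounds (final up to 57.5 uM) added 1 h before LPS (250 ng/mL) and ATP (1.25 mM) stimulation; lower signal means less secretion.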
TDP1 cell CPT: growth inhibition of DT40 Tdp1-/-;hTDP1 cells with camptothecin (screen for TDP1 inhibitors); chicken DT40 Tdp1-/-;hTDP1 cells + 20 nM CPT, ATP luminescence, 48 h; Potency, µM (doses to about 46.2 µM), without a hit: top-dose activity change, negative = growth inhibition, usual class: inhibitors; 420,000 compounds, 12% hits; AID 686979; also: potency is read from the fitted curve at half-maximal effect; nearly all actives have a fitted effect of over 55% in size
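Chicken DT40 Tdp1-/- cells complemented with human TDP1, 400 cells/well, exposed to compounds plus 20 nM camptothecin for at least 48 h at 37 C; viability read as ATP content by CellTiter-Glo luminescence.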
* = called active by the depositor; ? = inconclusive; . = not tested or not shown; [ ] = another dose, or the depositor's remark. Compounds with a hit are over-represented: about 19% of the library has one in this group of screens. Unless noted, calls follow the shape of the dose curve; as a rule, active = well fitted curve in the direction sought with a large enough effect; inconclusive = small, poorly fitted or top-dose-only effect, or another doubt; inactive = no such curve, though single readings can be large; an effect the other way counts as inactive or inconclusive. Unless noted, % is scaled to controls: 0 for no effect and ±100 for the full control effect.

SMILES	TDP1 cell noCPT	ELG1 DNA repair	HT1080 IDH1KD tx	HT1080NT lethal	IL1B secr inh	TDP1 cell CPT
C#C[C@]1(O)CC[C@H]2[C@@H]3CCc4cc(O)ccc4[C@H]3CC[C@@]21C	15µM*	-14.2%	20.6µM*	9.2µM*	26.2	?
CCc1ccc(C2CC(=O)Oc3c2c(=O)n(C)c2ccccc32)cc1 (centres undefined)	0.2%	.	.	.	.	2.0%
COc1ccc(Oc2ncc3nc(-c4ccc(OC)cc4)c(=O)n(CCC#N)c3n2)cc1	-8.5%	.	.	.	.	10.5%
Cc1c(N=Cc2ccco2)c(=O)n(-c2ccccc2)n1C	-6.2%	-2.4%	12.5%	12.1%	32.3	-7.9%
CCCOc1ccc(N2CC(C(=O)Nc3ccccc3C(=O)NCc3ccco3)CC2=O)cc1 (centres undefined)	-27.8%	18.4µM*	-11.9%	-0.6%	-0.4	?
Cc1ccc(S(=O)(=O)C(CNC(=O)c2ccccc2F)c2cccs2)cc1 (centres undefined)	14.6µM*	.	.	.	.	?
CC1CCN(c2nc3ccc(C(=O)N4CCN(Cc5ccc6c(c5)OCO6)CC4)cc3s2)CC1	?	?	-2.4%	-0.1%	8.3	?
O=C(CCS(=O)(=O)c1ccccc1)Nc1nc2c(s1)COc1ccccc1-2	4.61µM*	?	-11.5%	-8.2%	-12.6	4.11µM*
CC(C)c1ccc(Nc2ncnc3c2c(-c2ccccc2)cn3-c2ccccc2)cc1	?	.	.	.	.	3.66µM*
Cc1cc(C)nc(NC(=O)CSc2ncccn2)n1	.	-7.5%	.	.	.	.
CCN(CC)S(=O)(=O)c1ccc(C(=O)NCCSc2c[nH]c3ccccc23)cc1	?	?	-1.7%	-27.1%	3.4	20.6µM*
COC(CNS(=O)(=O)c1ccc(S(=O)(=O)NC2CC2)cc1)OC	21.0%	-3.0%	-6.1%	-8.4%	-2.7	-3.1%
O=[N+]([O-])c1nn(-c2ccc(Cl)cc2)n(O)c1=NCc1ccccc1	?	?	-16.8%	1.7%	-13.5	10.3µM*
Cc1ccccc1CNC(=O)COc1ccccc1	1.1%	27.9%	0.1%	-0.2%	0.0	-20.5%
COC(=O)[C@@]12C[C@@H](CC(=O)N3CCN(C(=O)C4CC4)CC3)C(=O)N(Cc3ccccc3)C1=CCC(C)(C)C2	?	.	0.4%	18.6%	-5.1	?
O=C1C(NS(=O)(=O)c2ccc(Br)cc2)=C(N2CCCCC2)C(=O)c2ccccc21	18.4µM*	-2.8%	-15.6%	?	-21.0	?
Cc1ccc(C)c(NC(=O)CCc2nc(-c3ccc(C(C)(C)C)cc3)no2)c1	16.4µM*	.	.	.	.	23.1µM*
CCOC(=O)c1cnc2c(-c3ccccc3)c(-c3ccccc3)nn2c1C	?	?	19.9%	1.8%	8.5	-18.8%
O=C(O)CCC(=O)N1CCN(S(=O)(=O)c2ccc3ccccc3c2)CC1	?	10.5%	-1.9%	-8.4%	-1.9	-20.6%
Cc1cccc(NC(=O)c2cc3cc([N+](=O)[O-])ccc3s2)n1	4.4%	-14.6%	8.3%	8.5%	6.0	3.7%
COc1cc(CCC(=O)N2CCN(S(=O)(=O)c3ccc(C)cc3)CC2)cc(OC)c1OC	?	-10.0%	-8.6%	-8.6%	-8.5	-7.0%
CCOC(=O)c1ccccc1Nc1nc2ccc(C)cc2n2nnnc12	-18.0%	.	.	.	.	?
COc1ccc(Cl)cc1NC(=O)C1CCCN(S(=O)(=O)c2cccc3nonc23)C1 (centres undefined)	?	-13.4%	3.6%	-5.1%	13.5	?
COc1cc2sc3cc(NCc4ccc5c(c4)OCO5)ccc3c(=O)c2cc1OC	16.4µM*	?	4.4%	-3.7%	-22.1	?
O=C(CN1C(=O)CC(c2ccccc2)=Nc2ccccc21)Nc1ccc(Br)cc1	20.6µM*	.	.	.	.	?
SMILES	TDP1 cell noCPT	ELG1 DNA repair	HT1080 IDH1KD tx	HT1080NT lethal	IL1B secr inh	TDP1 cell CPT
Cc1csc2nc(-c3cccc(NC(=O)c4ccccc4Cl)c3)cn12	18.4µM*	.	.	.	.	18.4µM*
O=C(Nc1cccc(C(F)(F)F)c1)Nc1ccon1	?	?	-0.6%	0.1%	23.8	-27.2%
COc1ccc(CNC(=O)CN2C(=O)CCSc3ccc(S(=O)(=O)N4CCCC4)cc32)cc1	0.9%	1.3%	7.4%	0.1%	-16.2	-12.6%
Cc1cccc(C)c1NC(=O)CNC(=O)c1c(C)nn(-c2ccccc2)c1Cl	0.0%	-10.9%	5.0%	4.2%	14.7	-4.3%
COc1ccc(C)cc1Nc1c2c(nc3ccccc13)CCC2	2.59µM*	?	1.16µM*	?	-82.5*	3.26µM*
COc1ccc(C(C)=O)cc1CSc1nnc(Nc2ccccc2)s1	16.4µM*	14.6µM*	?	?	-28.2	?
O=C(NCCC1=CCCCC1)C1CCCN(S(=O)(=O)c2ccc(F)cc2)C1 (centres undefined)	20.6µM*	?	0.0%	-0.7%	10.4	11.6µM*
CCCN1CCCc2cc(CN(CCCN3CCOCC3)C(=O)Nc3ccc(OCC)cc3)ccc21	?	-28.1%	-10.4%	-0.1%	?	25.9µM*
Cc1ccc(Cn2c(=O)n(Cc3ccccc3)c(=O)c3c(C)c(C)sc32)cc1	1.0%	.	.	.	.	9.0%
COc1ccc(Cl)cc1N(C)C(=O)CCc1nc(-c2ccc(C)cc2)no1	23.1µM*	?	1.0%[9.24 µM]	-20.2%	-3.2	18.4µM*
CC1CCCCN1C(=O)c1ccc(C(=O)c2ccccc2)cc1 (centres undefined)	14.6µM*	?	-1.0%	1.3%	6.3	?
COc1cc(C=C2C(=O)OC(c3ccccc3)OC2=O)cc(Br)c1O (centres undefined)	23.1µM*	6.5%	5.2%	11.2%	13.1	?
COc1ccc(N2CC(NC(=O)c3ccco3)CC2=O)cc1OC (centres undefined)	-2.1%	.	.	.	.	-17.0%
CCOc1ccccc1N1CCN(CC(O)COC2CCCc3ccccc32)CC1 (centres undefined)	?	-14.9%	1.4%	-14.1%	-15.1	?
CCOC(=O)C1(Cc2ccccc2C#N)CCCCC1=O (centres undefined)	?	.	2.2%	5.7%	16.3	0.7%
Cc1ccc(CS(=O)(=O)c2nc3c(c(N(C)C)n2)CCCC3)cc1	-6.4%	-3.6%	-21.4%	-11.4%	-78.6*	14.4%
